In PubChem BioAssay (NCI):
“And” between values parts separate entries of the source, which are not always exact repeats. Equal values may be shown once. The panel holds about 83,000 compounds, 20% with a hit somewhere; the sample as a whole holds those more often.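 For each line, cells grew in 96-well plates with the test compound present at a single concentration for 48 hours.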 The source made the active and inactive calls.

System: SK-MEL-5 melanoma
Assay: NCI-60 one-dose screen, 48 h (100 = growth as untreated, 0 = no growth, -100 = all killed)
Settings: 10 µM
Procedure: Growth inhibition of the SK-MEL-5 human tumor cell line is measured as a screen for anti-cancer activity. Cells are grown in 96 well plates and exposed to the test compound for 48 hours. Compounds are tested at a single concentration, which is 10^-5 M for most compounds. The reported endpoint is percent growth (GI% or GIPRCNT), where numbers from 0 - 100% represent growth inhibition, and numbers from -100% - 0 represent cell death. For example, a value of 40 represents 60% growth inhibition. A value of 0 means no net growth occurred over the course of the experiment. A value of -40 indicates 40% of cells at the beginning of the experiment died by the end of the experiment. A value of -100 means all cells are dead at the end of the experiment.
NCI-60 Human Tumor Cell Lines Screen was performed using the standard one-dose NCI protocol, which is described in more detail at https://dtp.cancer.gov/discovery_development/nci-60/default.htm.
Compounds with GIPRCNT values below 10 were considered active. Activity score was based on GIPRCNT using the following formula: […]
Score is 0 for GIPRCNT values of 100 or above, 50 for GIPRCNT values of 0, and 100 for GIPRCNT values of -100.

Row | SMILES | growth
1 | O=C(O)CCCc1ccc(N(CCCl)CCCl)cc1 | 93% (inactive) and 88.4% (inactive)

Same assay, conditions: 10 µM unless noted

Row | SMILES | growth
2 | O=C(O)C(Br)CBr (stereo not given) | 98.8% (inactive)
3 | Cc1cc2c(cc1-c1ccnc(/C=C/C(=O)O)c1)C(C)(C)CCC2(C)C | 67.9% (inactive)
4 | COc1cc(/C=C\[N+](=O)[O-])ccc1OCc1ccccc1 | 65.2% (inactive)
5 | Cc1ccc(P(=O)(O)O)cc1 | 107% (inactive)
6 | CCC(=O)C(CC(C)N1CCCCCC1)(c1ccccc1)c1ccccc1 (stereo not given) | 98.2% (inactive)
7 | O=C/C=C/c1ccco1 | 113% (inactive)
8 | COC(=O)CCP(CCC(=O)OC)c1ccccc1 | 103% (inactive)
9 | CC12CCC3C4CCC(=O)C=C4CCC3C1CC1CC(=O)OC12 (stereo not given) | 99.2% (inactive)
10 | CCCC[C@H]1C(=O)O[C@H](C)[C@H](NC(=O)c2cccc(NC=O)c2O)C(=O)O[C@@H](C)[C@@H]1OC(=O)CC(C)C | -5.18% (active)
11 | C[N+]12CCC34C5=CC(=O)C(=O)C=C5[N+]5(C)C(=O)CC6OCC=C(C1)C(CC32)C6C45 (stereo not given) | 97.5% (inactive)
12 | CC[C@H](C)[C@H](NC(=O)CN(C)C)C(=O)N(C)[C@H](C[C@@H](OC(C)=O)c1nc(C(=O)NC23CC(C(=O)OC)(C2)C3)cs1)C(C)C | 12.6% (inactive)
13 | Oc1cc(Cl)ccc1Oc1ccc(Cl)cc1Cl | -32% (active)
14 | COc1ccc(N)cc1N | 105% (inactive)
15 | Nc1cccnc1 | 112% (inactive)
16 | COc1ccc(CN)cc1OC | 115% (inactive)
17 | CCCCCCCCCCCCCCCC[N+](C)(C)Cc1ccccc1 | -86.5% (active) and -100% (active)
18 | O=C(O)C1C(C(=O)O)C2(Cl)C(Cl)=C(Cl)C1(Cl)C2(Cl)Cl (stereo not given) | 104% (inactive) and 116% (inactive)
19 | C#Cc1cccc(Nc2nc(Cl)nc3cc(NC(=O)CF)ccc23)c1 | 37.3% (inactive)
20 | C[C@]12CC[C@@H](OC(=O)N(CCCl)N=O)C[C@@H]1CC[C@@H]1[C@@H]2CC[C@]2(C)C(=O)CC[C@@H]12 | 56.8% (inactive)

Row | SMILES | growth
21 | CCC(=O)C(CC(C)[N+](C)(C)C)(c1ccccc1)c1ccccc1 (stereo not given) | 97.2% (inactive)
22 | NC(=O)c1c(Br)c(Br)c(Br)c(Br)c1C(=O)O (tested in a mixture with another compound) | 95.2% (inactive) and 101% (inactive)
23 | C[Se]/C=C1/C(=O)N(c2c(Cl)cccc2Cl)c2ccccc21 | 38.9% (inactive)
24 | OCCNC1CCCCC1 | 103% (inactive)
25 | C=C[Se]CC(=O)/C=C/c1ccccc1 | 92.2% (inactive)
26 | COc1ccc(/C=C(/C)[N+](=O)[O-])cc1OC | 52.9% (inactive) and 47.9% (inactive)
27 | COc1cc(-c2ccc(N)c(OC)c2)ccc1N | 105% (inactive)
28 | NC1CN2CCC1CC2 (stereo not given) | 110% (inactive)
29 | C[C@H](O)CCC(=O)c1ccoc1 | 99.9% (inactive)
30 | C/C(=C(\c1ccc(OCCN2CCOCC2)cc1)c1ccc(OC(=O)Cc2ccccc2)cc1)c1ccc(Cl)cc1 | 86.6% (inactive)
31 | CN(C)c1ccc(C=C2C(=O)NC(=O)NC2=O)cc1 | 94.4% (inactive)
32 | COc1ccc(C(C#N)C(C)=O)cc1 (stereo not given) | 102% (inactive)
33 | Cn1cc(-c2csc(-c3cn(CCCCN4CCOCC4)c4ccc(F)cc34)n2)c2cccnc21 | 48.1% (inactive)
34 | O=C(Cc1ccccc1)c1ccccc1 | 99.6% (inactive)
35 | CCCCOC(N)=O | 99.6% (inactive)
36 | O=P1(N(CCCl)CCCl)NCCCO1 (stereo not given) | 103% (inactive)
37 | CC[PH+](CC)CC.O=COC1OC([S-])C(OC=O)C(OC=O)C1OC=O.[Au+] (stereo not given) | -96.7% (active)
38 | CC[C@H](C)[C@H](NC(=O)[C@H]1CCCCN1C)C(=O)N(C)[C@H](C[C@@H](OC(C)=O)c1nc(C(=O)NC23C4C5C2C2C3C4C52C(=O)OC)cs1)C(C)C (stereo not given in full) | -56.9% (active)
39 | O=C1C=C(N2CC2)c2ccccc2C1=O | 59.7% (inactive)

Same assay, conditions: 75 µM

Row | SMILES | growth
40 | O=C(O)CCCc1ccc(N(CCCl)CCCl)cc1 | 38.6% (inactive)
